High-throughput results deposited in PubChem by several laboratories.
BJeLR viability: kills HRASV12-expressing BJeLR cells. 300,000 compounds, 0.17% hits. inhibition, % (test concentration not listed). BJeLR (HRASV12) viability, CellTiter-Glo ATP luminescence, 48 h; in the data active = inhibition above about 50%
Mtb FBA inh: inhibits M. tuberculosis FBA enzyme | P9WQA3 | purified M. tuberculosis FBA, fluorescence read-out | inhibition, % at 1 µM | 360,000 compounds, 2.3% hits
Target sequence (P9WQA3 whole entry, looked up): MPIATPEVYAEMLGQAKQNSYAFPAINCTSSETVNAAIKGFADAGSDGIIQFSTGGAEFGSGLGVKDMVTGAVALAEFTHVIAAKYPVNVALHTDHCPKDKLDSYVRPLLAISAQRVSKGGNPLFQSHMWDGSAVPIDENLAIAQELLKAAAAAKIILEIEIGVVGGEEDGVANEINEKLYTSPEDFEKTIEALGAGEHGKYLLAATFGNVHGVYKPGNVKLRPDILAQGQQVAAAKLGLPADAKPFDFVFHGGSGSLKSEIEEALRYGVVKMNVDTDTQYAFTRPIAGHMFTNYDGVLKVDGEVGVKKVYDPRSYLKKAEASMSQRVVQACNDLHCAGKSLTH
PrPC surface inh: cell surface PrPC inhibition, primary TR-FRET screen; 370,000 compounds, 0.43% hits; inhibition, % at 13.8 µM; TR-FRET read-out; in the data active = inhibition above about 24%
PfHsp40 yeast: rescue of PfHsp40-mediated yeast toxicity. growth rescue, % at 12.5 µM. S. cerevisiae expressing PfHsp40, growth rescue, ATP luminescence. 340,000 compounds, 0.68% hits. AID 504582; in the data active = growth rescue above about 28%, passing the limit was not always enough;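 note: yeast W303a lacking pdr1 and pdr3 grown in galactose medium; growth measured after three days at 30 °C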
PrP UTR inh: inhibition of PrP 5' UTR reporter expression. 340,000 compounds, 0.35% hits. cell-based PrP 5' UTR mRNA reporter, plate reader. AID 488862. inhibition, % (no concentration beside the values); in the data active = inhibition above about 52%
GDH-TPI counter-1: GDH-TPI coupled enzyme inhibition counter-screen. GDH-TPI coupled enzyme counterscreen, NADH absorbance. inhibition, % at 4.8 µM. 360,000 compounds, 1.2% hits; in the data active = inhibition above about 30%
Mtb FBA inh conf: Mtb FBA inhibition, confirmed; purified M. tuberculosis FBA, fluorescence read-out; 5,600 compounds, 78% hits; shares compounds with Mtb FBA inh; inhibition, % at 1 µM
GDH-TPI counter-2: counter-screen for M. tuberculosis FBA inhibitors: GDH-TPI coupled enzyme inhibition. AID 652141. inhibition, % at 1 µM. GDH-TPI coupled enzyme counterscreen, fluorescence. 5,600 compounds, 81% hits. shares compounds with Mtb FBA inh; in the data active = inhibition above about 10%
A number is an active result. Hits are enriched below; roughly 4.5% of the tested compounds scored in any of these assays. Cut-off read from the data, not from the text of the source, unless noted: active = inhibition above about 27%; inactive = the rest.

`COc1cc2c(cc1OC)CN(Cc1cccs1)CC2` gave BJeLR viability inactive, Mtb FBA inh 29, PrPC surface inh inactive, PfHsp40 yeast inactive, PrP UTR inh inactive, GDH-TPI counter-1 inactive, Mtb FBA inh conf 98 and GDH-TPI counter-2 87.
For CCOC(=O)N1CCN(C(=O)COc2ccc3c(c2)C(=O)CC2(CCN(C(C)=O)CC2)O3)CC1 the results were BJeLR viability inactive, Mtb FBA inh 63, PrPC surface inh inactive, PfHsp40 yeast inactive, PrP UTR inh inactive, GDH-TPI counter-1 inactive, Mtb FBA inh conf 139 and GDH-TPI counter-2 120.
O=C(Nc1nc2ncccn2c1-c1ccc(C(F)(F)F)cc1)c1ccccc1 was read as PrPC surface inh inactive.
COc1ccc(OCCCC(=O)Nc2cc(S(=O)(=O)N3CCCCC3)ccc2OC)cc1 was read as Mtb FBA inh inactive, PrPC surface inh inactive, PfHsp40 yeast inactive, PrP UTR inh inactive and GDH-TPI counter-1 inactive.
For CCOc1ncccc1C(=O)OCC(=O)Nc1ccc(-c2nc3ccc(C)cc3s2)cc1 the results were BJeLR viability inactive, Mtb FBA inh 34, PrPC surface inh inactive, PfHsp40 yeast inactive, PrP UTR inh inactive, GDH-TPI counter-1 inactive, Mtb FBA inh conf 33 and GDH-TPI counter-2 23.
Cc1nc2ccc(NS(=O)(=O)c3c(F)cc(F)cc3Br)cc2s1 was read as Mtb FBA inh inactive, PrPC surface inh inactive, PfHsp40 yeast inactive, PrP UTR inh inactive and GDH-TPI counter-1 inactive.
O=C(COc1ccccc1)Nc1ccc(-c2nnc(-c3ccco3)o2)cc1 was read as BJeLR viability inactive, Mtb FBA inh 35.7, PrPC surface inh inactive, PfHsp40 yeast inactive, PrP UTR inh inactive, GDH-TPI counter-1 inactive, Mtb FBA inh conf inactive and GDH-TPI counter-2 inactive.
Screening Cc1ccccc1N(C(=O)c1snc(C(N)=O)c1N)C(C(=O)NCc1ccccc1)c1ccc(O)cc1 (stereo not given) returned BJeLR viability inactive, Mtb FBA inh 43, PrPC surface inh inactive, PfHsp40 yeast inactive, PrP UTR inh inactive, GDH-TPI counter-1 inactive, Mtb FBA inh conf inactive and GDH-TPI counter-2 inactive.
`COc1ccc2oc(C(=O)OCC(=O)N(C)C3CCCCC3)c(C)c2c1` gave BJeLR viability inactive, Mtb FBA inh 38, PrPC surface inh inactive, PfHsp40 yeast inactive, PrP UTR inh inactive, GDH-TPI counter-1 inactive, Mtb FBA inh conf inactive and GDH-TPI counter-2 inactive.
O=C(NCCO)[C@H](Cc1ccccc1)NC1(C(=O)NCCc2c[nH]c3ccccc23)CCCCC1 was read as PrPC surface inh inactive.
Screening Cc1cc(OC(C)C(=O)NCC(O)c2ccccc2)c2c(C)c(C)c(=O)oc2c1 (stereo not given) returned BJeLR viability inactive, Mtb FBA inh 50, PrPC surface inh inactive, PfHsp40 yeast inactive, PrP UTR inh inactive, GDH-TPI counter-1 inactive, Mtb FBA inh conf 73 and GDH-TPI counter-2 45.
Screening CCOC(=O)CNc1c(-c2ccc(Cl)cc2)nc2cnccn12 returned BJeLR viability inactive, Mtb FBA inh 68, PrPC surface inh inactive, PfHsp40 yeast inactive, PrP UTR inh inactive, GDH-TPI counter-1 inactive, Mtb FBA inh conf 56 and GDH-TPI counter-2 50.
Screening CC(C)(C)c1ccc(CNc2ccc([N+](=O)[O-])cn2)cc1 returned BJeLR viability inactive, Mtb FBA inh inactive, PrPC surface inh inactive, PfHsp40 yeast inactive, PrP UTR inh inactive and GDH-TPI counter-1 inactive.
Cc1cccc(OC(C)C(=O)N2CCCN(C)CC2)c1C (stereo not given) was read as BJeLR viability inactive, Mtb FBA inh inactive, PfHsp40 yeast inactive, PrP UTR inh inactive and GDH-TPI counter-1 inactive.
For O=c1cc(C(F)F)oc2c1ccc1ccccc12 the results were BJeLR viability inactive, Mtb FBA inh 31.2, PrPC surface inh inactive, PfHsp40 yeast inactive, PrP UTR inh inactive, GDH-TPI counter-1 inactive, Mtb FBA inh conf 59.1 and GDH-TPI counter-2 45.7.
